We go through nine compounds from PubChem BioAssay (NCI).

Common to all, as to assay: NCI-60 one-dose screen, 48 h (100 = growth as untreated, 0 = no growth, -100 = all killed)
One assay has as its system SN12C renal. The conditions noted are these: 10 µM unless noted.
The test system of another assay is UO-31 renal. The conditions noted are these: 10 µM unless noted.
The next assay relates to TK-10 renal. The conditions noted are these: 10 µM unless noted.
Another assay concerns ACHN renal. The conditions noted are these: 10 µM unless noted.
In the next assay the test system is CAKI-1 renal. The conditions noted are these: 10 µM unless noted.
A further assay has as its system A498 renal. The conditions noted are these: 10 µM unless noted.
Another assay relates to CCRF-CEM leukemia. The conditions noted are these: 10 µM unless noted.
A further assay has as its system MOLT-4 leukemia. The conditions noted are these: 10 µM unless noted.
The test system of a further assay is SR leukemia. The conditions noted are these: 10 µM unless noted.
For a further assay, the system named is RPMI-8226 leukemia. The conditions noted are these: 10 µM unless noted.
The test system of the next assay is OVCAR-8 ovarian. The conditions noted are these: 10 µM unless noted.
In the next assay the test system is OVCAR-5 ovarian. The conditions noted are these: 10 µM unless noted.
For the next assay, the system named is OVCAR-4 ovarian. The conditions noted are these: 10 µM unless noted.
The next assay deals with SK-OV-3 ovarian. The conditions noted are these: 10 µM unless noted.
The test system of a further assay is IGROV1 ovarian. The conditions noted are these: 10 µM unless noted.
In the next assay the test system is OVCAR-3 ovarian. The conditions noted are these: 10 µM unless noted.
The next assay has as its system HS 578T breast. The conditions noted are these: 10 µM.
The test system of another assay is NCI/ADR-RES ovarian. The conditions noted are these: 10 µM unless noted.

About 83,000 compounds went through this panel and 20% of them were active in at least one assay; those are over-represented in the sample as a whole.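 Single-dose data. Exposure time 48 hours. Values below 10 considered active.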 Values without a mark were called inactive. Calls of active or inactive are those of the source.

Turning to `COc1cc(C(=O)/C=C/c2cn(-c3ccccc3)nc2-c2cccc(Nc3ccnc4cc(Cl)ccc34)c2)cc(OC)c1OC`, the growth in the assay on SN12C renal is 90.9%; with UO-31 renal it was 86.4%; with TK-10 renal, 133%; in the assay on ACHN renal it was 108%; in the assay with CAKI-1 renal it was 103%; in the assay on A498 renal it was 99.6%. For the same compound, the growth with CCRF-CEM leukemia is 21%; in the assay with MOLT-4 leukemia, 63.3%; in the assay with SR leukemia, 3.48% (active); with RPMI-8226 leukemia, 47.2%; in the assay with OVCAR-8 ovarian it was 78.5%; in the assay with OVCAR-5 ovarian, 112%. Further, the growth was 127% with OVCAR-4 ovarian, 115% in the assay with SK-OV-3 ovarian, 93.2% in the assay with IGROV1 ovarian and 132% in the assay with OVCAR-3 ovarian.
As to `COc1ccc(C2CC(c3ccc(Nc4ccnc5cc(Cl)ccc45)cc3)=NN2c2ccccc2)cc1` (stereo unspecified), the growth in the assay on SN12C renal was 91.9%; in the assay on UO-31 renal, 93.9%; in the assay with TK-10 renal, 109%; in the assay on ACHN renal, 97.2%; in the assay on CAKI-1 renal, 85.1%; with A498 renal it was 49.7%. In addition, the growth in the assay on CCRF-CEM leukemia is 69.8%; in the assay on MOLT-4 leukemia, 52.3%; with SR leukemia, 81%; in the assay with RPMI-8226 leukemia, 70.5%; in the assay with OVCAR-8 ovarian, 95.4%; in the assay on OVCAR-5 ovarian, 86.2%. Moreover, the growth was 163% with OVCAR-4 ovarian, 108% in the assay on SK-OV-3 ovarian, 113% with IGROV1 ovarian and 111% with OVCAR-3 ovarian.
Regarding `Clc1ccc(Nc2ncnc3c2sc2ncccc23)c(Cl)c1`, the growth was 20.4% in the assay on SN12C renal; -11.7% (active) with UO-31 renal; 59.6% in the assay on TK-10 renal; 9.32% (active) with ACHN renal; 15.1% with CAKI-1 renal; 26.7% with A498 renal. Further, the growth was 16.6% in the assay on CCRF-CEM leukemia; 8.22% (active) in the assay on MOLT-4 leukemia; 9.78% (active) in the assay on SR leukemia; 30% with RPMI-8226 leukemia; 4.31% (active) with OVCAR-8 ovarian; 59.5% with OVCAR-5 ovarian. The growth in the assay on OVCAR-4 ovarian was 84.9%; in the assay on SK-OV-3 ovarian it was 25.5%; in the assay on IGROV1 ovarian it was 70.4%; in the assay on OVCAR-3 ovarian it was 55.5%; with HS 578T breast, 95.8%; with NCI/ADR-RES ovarian, 15%.
In the case of `Cc1cc(C)c2c(n1)sc1c(Nc3ccc(O)cc3)ncnc12`, the growth is 21.5% in the assay on SN12C renal; -10.3% (active) in the assay on UO-31 renal; 59.1% with TK-10 renal; 16% with ACHN renal; 15.8% in the assay on CAKI-1 renal; 18.6% with A498 renal. Besides, the growth is 16.6% with CCRF-CEM leukemia; 14.3% with MOLT-4 leukemia; 13.4% in the assay on SR leukemia; 39% with RPMI-8226 leukemia; 10.8% in the assay on OVCAR-8 ovarian; 55.4% in the assay on OVCAR-5 ovarian. Also, the growth in the assay on OVCAR-4 ovarian was 90.6%; in the assay on SK-OV-3 ovarian, 30.5%; in the assay on IGROV1 ovarian, 68.2%; in the assay on OVCAR-3 ovarian, 55.3%; in the assay with HS 578T breast it was 82.5%; in the assay on NCI/ADR-RES ovarian it was 19.1%.
Regarding `CCCCCCCCCCCCCCCc1cc(O)ccc1[N+](=O)[O-]`, the growth with SN12C renal was 75.5%; with UO-31 renal it was 58.6%; in the assay with TK-10 renal, 112%; with ACHN renal, 91.9%; in the assay on CAKI-1 renal it was 72.9%; in the assay with A498 renal it was 98%. Also, the growth in the assay with CCRF-CEM leukemia is 9.46% (active); with MOLT-4 leukemia it was 32.2%; in the assay on SR leukemia, 74.5%; in the assay with RPMI-8226 leukemia, 36.3%; with OVCAR-8 ovarian, 76.9%; in the assay on OVCAR-5 ovarian, 94%. For the same compound, the growth in the assay with OVCAR-4 ovarian was 87.2%; in the assay with SK-OV-3 ovarian, 92%; with IGROV1 ovarian, 73.9%; with OVCAR-3 ovarian, 87.7%; in the assay on HS 578T breast, 82.1%; with NCI/ADR-RES ovarian, 77.1%.
With `COc1cc(C2CC(c3cccc(Nc4ccnc5cc(Cl)ccc45)c3)=NN2c2ccccc2)cc(OC)c1OC` (stereo unspecified), the growth is 68.1% in the assay on SN12C renal; 38% with UO-31 renal; 75.4% in the assay on TK-10 renal; 45% in the assay with ACHN renal; 8.35% (active) in the assay with CAKI-1 renal; 73.3% with A498 renal. Also, the growth is 57.1% with CCRF-CEM leukemia; 74.4% in the assay with MOLT-4 leukemia; 52.7% with SR leukemia; 53.1% in the assay with RPMI-8226 leukemia; 69.6% in the assay on OVCAR-8 ovarian; 99.8% with OVCAR-5 ovarian. Moreover, the growth was 124% with OVCAR-4 ovarian; 101% in the assay on SK-OV-3 ovarian; 76.4% in the assay with IGROV1 ovarian; 90.6% with OVCAR-3 ovarian; 63.6% with HS 578T breast.
On to `Nc1nc(N)c2c(n1)NC(c1sc(Cl)nc1Cl)CC(c1ccc3c(c1)OCO3)=N2` (stereo unspecified), for which the growth was 35.2% in the assay on SN12C renal; 30.4% with UO-31 renal; 50.6% with TK-10 renal; 45% in the assay with ACHN renal; 26.5% with CAKI-1 renal; -2.91% (active) in the assay on A498 renal. Further, the growth in the assay with CCRF-CEM leukemia is 11.1%; with MOLT-4 leukemia, 25.3%; in the assay with SR leukemia, 17.1%; with RPMI-8226 leukemia it was 27.1%; in the assay with OVCAR-8 ovarian, 40.5%; in the assay with OVCAR-5 ovarian it was 66.3%. Further, the growth is 86% in the assay with OVCAR-4 ovarian; 17.4% in the assay with SK-OV-3 ovarian; 34.2% in the assay on IGROV1 ovarian; 10.4% in the assay on OVCAR-3 ovarian; 10.8% in the assay with HS 578T breast.
As to `O=C1CC2(O)CSc3nc(=O)cc(n32)N1` (stereo unspecified), the growth is 96.9% with SN12C renal; 82.7% in the assay with UO-31 renal; 106% with TK-10 renal; 101% with ACHN renal; 92.5% in the assay on CAKI-1 renal; 104% in the assay with A498 renal. Also, the growth with CCRF-CEM leukemia was 101%; in the assay with MOLT-4 leukemia it was 107%; in the assay with SR leukemia it was 102%; in the assay with RPMI-8226 leukemia, 99%; in the assay with OVCAR-8 ovarian, 107%; in the assay on OVCAR-5 ovarian, 105%. Besides, the growth is 121% in the assay with OVCAR-4 ovarian; 102% in the assay on SK-OV-3 ovarian; 109% with IGROV1 ovarian; 115% in the assay with OVCAR-3 ovarian; 121% in the assay with HS 578T breast; 112% in the assay on NCI/ADR-RES ovarian.
For the compound `Nc1c(C(=O)c2ccc(Br)cc2)sc2nc3c(cc12)CCCC3`, the growth in the assay on SN12C renal was 90.7%; with UO-31 renal, 89.7%; in the assay with TK-10 renal it was 108%; with ACHN renal, 96.3%; in the assay on CAKI-1 renal, 105%; in the assay with A498 renal it was 70.9%. For the same compound, the growth was 89.9% with CCRF-CEM leukemia; 96.4% in the assay on MOLT-4 leukemia; 65.3% with SR leukemia; 94.6% with RPMI-8226 leukemia; 98.7% with OVCAR-8 ovarian; 88% in the assay with OVCAR-5 ovarian. The growth in the assay with OVCAR-4 ovarian was 105%; in the assay on SK-OV-3 ovarian it was 106%; in the assay with IGROV1 ovarian, 108%; in the assay with OVCAR-3 ovarian, 95.4%; in the assay on HS 578T breast, 109%; in the assay on NCI/ADR-RES ovarian, 85.7%.
